Assay outcomes (PubChem)
G9a inh = inhibitors of human histone lysine methyltransferase G9a. G9a H3K9 monomethylation, AlphaScreen, 2 h. Potency, µM (highest dose often 102 µM), inactives show at the top dose activity, negative = inhibition, most hits filed as inhibitors. actives 8.8% (n = 350,000). AID 504332; further: potency means the concentration at half of the fitted maximal effect; nearly all actives have a fitted effect of over 75% in size
Target sequence (Q96KQ7 913-1193 limits assumed): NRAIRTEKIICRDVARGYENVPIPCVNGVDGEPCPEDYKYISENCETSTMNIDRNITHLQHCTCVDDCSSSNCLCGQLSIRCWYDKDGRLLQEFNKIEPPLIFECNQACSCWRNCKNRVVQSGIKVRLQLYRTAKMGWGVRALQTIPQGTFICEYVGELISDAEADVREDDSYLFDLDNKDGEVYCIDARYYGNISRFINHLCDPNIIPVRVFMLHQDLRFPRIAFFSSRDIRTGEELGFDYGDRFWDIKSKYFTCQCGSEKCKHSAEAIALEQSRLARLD
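Compounds were preincubated with 20 nM G9a for 15 min, after which biotinylated H3K9 peptide (500 nM) and SAM (20 uM) started a 2 h room-temperature reaction. Monomethylated product was quantified by antibody-based AlphaScreen chemiluminescence.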
Tau ThT inhib = inhibitors of human tau fibril formation, thioflavin T binding. P10636. recombinant tau K18 P301L, heparin-induced fibrillization, ThT fluorescence. Potency, µM (titrated, usually from 57.4 µM), inactives show at the highest dose activity, negative = inhibition, usual class: inhibitors. actives 2.1% (n = 270,000). AID 1460; further: potency means the concentration at half of the fitted maximal effect; nearly all actives have a fitted effect of over 55% in size
Target sequence (P10636 561-689 P618L limits assumed): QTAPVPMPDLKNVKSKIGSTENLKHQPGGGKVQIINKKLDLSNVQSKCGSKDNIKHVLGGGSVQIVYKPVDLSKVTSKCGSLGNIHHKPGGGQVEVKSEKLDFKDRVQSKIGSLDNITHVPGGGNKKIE
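K18 P301L tau (15 uM + 0.24 uM Alexa 594-tagged), heparin 20 uM, NaOAc pH 7, 6 h 37 C; ThT 30 uM, 1 h RT, ex 450/em 510 nm.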
FBPA coupling cs = counter-screen for Giardia aldolase inhibitors: coupling enzyme system. coupling enzyme system counterscreen, AmpLite Red fluorescence. activity change, negative = inhibition, % at 58.2 µM, hits read low. actives 0.67% (n = 290,000); in the data active means activity change below about -30%
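Activity here indicates interference with the coupling reaction, not aldolase inhibition. Compounds at 57.5 uM final met coupling enzymes for 10 min at RT; substrate and AmpLite Red detection followed, with a 525/598 nm fluorescence read after 20 min.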
Tau FP inhib = inhibitors of human tau fibril formation | K18 P301L tau heparin fibrillization, Alexa594 FP, 6 h | Potency, µM (doses to about 57.7 µM), for the others: at the highest dose activity, negative = inhibition, actives largely listed as inhibitors | actives 0.39% (n = 280,000) | AID 1468; further: potency means the concentration at half of the fitted maximal effect; nearly all actives have a fitted effect of over 55% in size
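Human K18 P301L fragment (15 uM unlabeled plus 0.24 uM Alexa 594-labeled) in 100 mM sodium acetate pH 7 with compound, aggregation induced by 20 uM heparin for 6 hr at 37 C. ThT (30 uM) added for 1 hr, then Alexa 594 FP read.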
Sfp inh = inhibitors of Bacillus subtilis Sfp phosphopantetheinyl transferase. Q9F4F7. AID 1490. Potency, µM, inactives show largest response in the series, negative = inhibition, actives largely listed as inhibitors. actives 3.5% (n = 310,000). Biochemical Sfp PPTase activity, qHTS;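 further: the enzyme is Sfp with the accession as filed and its product quenches rhodamine fluorescence; potency means the concentration at half of the fitted maximal effect; 0% = enzyme reaction without inhibitor and -100% = no enzyme wells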
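Compounds were incubated with enzyme (final 15 nM) for 15 min at room temperature before substrate addition started the reaction. Fluorescence at 525 nm excitation, 598 nm emission was recorded immediately and after 30 minutes.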
Tau fluor counter = counter-screen for tau fibril formation inhibitors | tau K18 P301L (four-repeat tau fragment) Alexa594 fluorescence, heparin fibrillization | Potency, µM (doses to about 57.7 µM), without a hit: top-dose activity change, negative = decrease | actives 0.93% (n = 280,000); further: potency means the concentration at half of the fitted maximal effect; nearly all actives have a fitted effect of over 55% in size
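Human K18 P301L tau (15 uM unlabeled plus 0.24 uM Alexa 594-labeled, final) in 100 mM sodium acetate pH 7 was mixed with compound and 20 uM heparin and incubated 6 hr at 37 C.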
The depositor's hits bear a star; ? = inconclusive; . = no result shown; ! = not active in a repeat; [ ] = dose if it differs, or a comment. In the library only some 11% were active in any assay of this set; here they are far more common. Unless noted, the call rests on the fitted dose curve; in most records, active means well fitted curve in the direction sought with a large enough effect; inconclusive means small, poorly fitted or top-dose-only effect, or another doubt; inactive means no such curve, though single readings can be large; an effect the other way counts as inactive or inconclusive. Unless noted, on the % scale 0 is the no-effect control and ±100 the full control effect.

SMILES | G9a inh | Tau ThT inhib | FBPA coupling cs | Tau FP inhib | Sfp inh | Tau fluor counter
Cc1cc(C)nc(NS(=O)(=O)c2ccc(NC(=O)Cc3ccccc3F)cc2)n1 | -9.7% | . | -0.5 | . | 0.4% | .
Cn1cccc1CC(=O)NNC(=S)NC(=O)c1ccccc1Br | 17.8µM* | -11.3% | 0.0 | 2.1% | 27.0% | -0.5%
CCCCNC(=S)N1CCN(c2ccccc2Cl)CC1 | 1.9% | -14.3% | -1.7 | 1.9% | 7.5% | -15.4%
O=C(c1ccc(Br)o1)N1N=C(c2ccc(Cl)cc2)CC1c1ccco1 (centres undefined) | 50.1µM* | . | . | . | 39.8µM* | .
O=C(CCC(=O)c1ccccc1)NC1CCCN(Cc2ccccc2F)C1 (centres undefined) | -9.2% | . | 0.5 | . | 18.6% | .
CC(C)(C)OC(=O)NCCCCC1=CC2=CC(=O)C(C)(OC(=O)CCc3ccccc3)C(=O)C2=CO1 (centres undefined) | . | -6.8% | -0.2 | 1.5% | 17.5% | -9.6%
COc1cccc(-c2nnc3sc(-c4ccccc4)nn23)c1 | -106.2% | ? | 2.6 | -9.1% | -3.3% | -14.9%
COc1ccc(C)cc1S(=O)(=O)NCC(c1ccc2c(c1)OCO2)N1CCN(C)CC1 (centres undefined) | 11.2µM* | . | . | . | . | .
CN(CCCNC(=O)Cn1cccc1C(=O)c1ccccc1)C1CCCCC1 | -29.7% | 12.7% | 0.4 | 3.0% | 16.2% | 7.0%
COc1cc(C2c3c(oc4ccc(F)cc4c3=O)C(=O)N2Cc2ccc3c(c2)OCO3)ccc1O (centres undefined) | 28.3%[59 µM] | -10.0% | . | -2.1% | . | -11.3%
CCOc1ccc(NC(=O)C2CC(=O)N(c3ccc4c(c3)OCCO4)C2)cc1OCC (centres undefined) | -9.5%[2.33 µM] | . | . | . | . | .
Cc1cc(SCC(=O)NC(=O)NCc2ccco2)nc2c(C)cccc12 | ? | ? | 5.1 | ? | 10µM* | -13.9%
CCOc1cc(N2CCOCC2)c(OCC)cc1NC(=O)CSc1cccc[n+]1[O-] | ? | ? | -33.3* | -10.4% | -33.5% | -8.9%
COc1cccc(Oc2cn[nH]c2-c2ccc(OC)cc2O)c1 | 4.5% | -11.1% | -12.7 | -10.5% | 15.8% | 14.1µM*[quencher]
COC(=O)c1cc2oc3ccccc3c2n1Cc1ccc(C)cc1 | 9.4%[59 µM] | -9.1% | . | 2.7% | . | -12.1%
O=C(Cc1c(O)c2ccccc2[nH]c1=O)NCc1ccccc1F | 70.8µM* | 6.8% | -3.2 | 1.4% | -8.7% | 4.8%
S=c1[nH]nc(-c2ccccn2)n1/N=C/c1ccccc1 | ? | 2.1% | 6.2 | 4.9% | 39.8µM* | -2.9%
COc1cccc(NC(=S)NN=C2CCC(C(C)(C)C)CC2)c1 (centres undefined) | 22.4µM* | -15.7% | 0.3 | 5.3% | 4.2% | -25.0%
COc1ccc(Cl)cc1NC(=S)NNC(=O)c1cccnc1 | 25.1µM* | ? | 1.1 | -2.6% | 7.0% | -11.7%
O=C(/C(N=Nc1cccc([N+](=O)[O-])c1)=C(/O)c1ccc(Br)cc1)C(F)(F)F | 39.8µM* | 25.1µM* | 1.5 | 8.0% | 12.3% | 15.8µM*[quencher]
O=c1cc2oc3cc(O)c(O)cc3c(-c3ccccc3[N+](=O)[O-])c-2cc1O | 1.41µM* | . | -19.7 | . | 35.5µM* | .
Cc1[nH]c2ccc(C(=O)OC(C)C(=O)NC3(C#N)CCCCC3)cc2c1C (centres undefined) | 44.7µM* | . | . | . | . | .
O=[N+]([O-])c1cc([N+](=O)[O-])c(Oc2c(F)ccc(F)c2F)cc1NN1CCCCC1 | 31.6µM* | . | -0.2 | . | 15.7% | .
COc1ccc(S(=O)(=O)NCCc2sc(-c3cccnc3)nc2C)cc1OC | 0.9%[59 µM] | 0.4% | . | 1.1% | . | 1.0%
COc1ccc(-c2csc(/C(C#N)=C(\O)CSc3nccn3C)n2)cc1OC | 44.7µM* | 17.8µM* | -15.3 | -3.4% | ? | ?
SMILES | G9a inh | Tau ThT inhib | FBPA coupling cs | Tau FP inhib | Sfp inh | Tau fluor counter
COC(=O)c1c(NC(=O)/C=C/C(=O)O)sc(C)c1-c1ccc(C)c(C)c1 | -15.2%[59 µM] | ? | 20.2 | 10.3% | -14.6% | 5.8%
CCN1CCN(Cc2ccc(NC(=O)c3cc(NC(=O)c4cncc(-c5cccs5)c4)cc(OC)c3)cc2C(F)(F)F)CC1 | 50.1µM* | . | -3.4 | . | ? | .
Cc1cccc(OCC(=O)OCc2cc(=O)n3nc(-c4cccs4)sc3n2)c1 | 14.8%[59 µM] | ? | . | -2.4% | . | -16.0%
O=C(N/N=C/c1ccc(-c2ccccc2[N+](=O)[O-])o1)[C@H]1C[C@@H]1c1ccccc1 | 8.91µM* | 4.47µM* | -43.8* | ? | 25.1µM* | ?
COc1cc(C2CC(=O)c3c(ccc4ccccc34)N2)ccc1O (centres undefined) | 11.2µM* | -11.8% | -2.3 | 2.0% | 13.3% | -13.8%
O=c1c(-c2cc(-c3ccc(F)cc3)nc3c2COc2ccc(Cl)cc2-3)coc2ccc(F)cc12 | 10.7%[59 µM] | 0.1% | . | -7.3% | . | -4.1%
CCOC(=O)c1cc2c(ccn2C)n1CC(=O)N1CCCC(C)C1 (centres undefined) | 15.3%[59 µM] | -4.8% | -8.6 | 1.1% | 13.2% | -3.5%
Fc1ccc(-c2nc(Nc3ccc(F)c(Cl)c3)nc3c2COc2ccccc2-3)cc1 | ? | 0.1% | . | ? | . | -23.7%
CCC(C)Nc1nc(-c2cccc(OC)c2O)nc2ccccc12 (centres undefined) | 9.1%[59 µM] | ? | 0.9 | ? | 12.1% | 15.8µM*[quencher]
CCOc1ccc(-c2cnc(NCc3cccc4ccccc34)n2CCOC)cc1 | . | . | -0.7 | . | 56.2µM* | .
COc1cc(C2c3c([nH]c(=O)[nH]c3=O)Nc3ccc4ccccc4c32)ccc1O (centres undefined) | 50.1µM* | ? | -4.1 | 11.0% | ? | ?
COc1ccc(-n2cc(CNCCCn3ccnc3)c(-c3cccc(F)c3)n2)cc1 | 1.5%[0.501 µM] | -13.5% | 5.3 | -0.8% | -19.4% | -12.8%
CCn1nc(C)c(CCN(C)C(=O)Nc2cccc(Cl)c2C)c1C | -0.9%[59 µM] | 5.3% | . | -0.8% | . | 5.0%
Cc1cccc(OCC(=O)Nc2ccc3nc(Nc4cccc(C(F)(F)F)c4)cc(C)c3c2)c1 | -3.0%[59 µM] | -9.1% | . | -10.3% | . | ?
Cc1ccc(/C=N/N2CCN(Cc3cccc4ccccc34)CC2)o1 | 44.7µM* | ? | -3.1 | 10.5% | ? | -21.4%
CCc1cc(=O)oc2cc(C)c(CN3CCCC3)c(O)c12 | 44.7µM* | ? | -1.7 | -10.6% | 89.1µM* | -9.0%
CN1CCC[C@@H]1Cc1c[nH]c2ccc(CCS(=O)(=O)c3ccccc3)cc12 | -19.1%[12.7 µM] | . | . | . | -6.0% | .
